# D1 agonist: Allosteric Agonists of the Human D1 Dopamine Receptor: qHTS; D(1A) dopamine receptor (Homo sapiens), P21728; HEK293 T-REx D1 cells, calcium flux, agonist mode; activation, % at 2 µM; hit rate 1% among 360,000; AID 504660, 2011; note: 0% is about no effect
# Target sequence (P21728 whole entry, looked up): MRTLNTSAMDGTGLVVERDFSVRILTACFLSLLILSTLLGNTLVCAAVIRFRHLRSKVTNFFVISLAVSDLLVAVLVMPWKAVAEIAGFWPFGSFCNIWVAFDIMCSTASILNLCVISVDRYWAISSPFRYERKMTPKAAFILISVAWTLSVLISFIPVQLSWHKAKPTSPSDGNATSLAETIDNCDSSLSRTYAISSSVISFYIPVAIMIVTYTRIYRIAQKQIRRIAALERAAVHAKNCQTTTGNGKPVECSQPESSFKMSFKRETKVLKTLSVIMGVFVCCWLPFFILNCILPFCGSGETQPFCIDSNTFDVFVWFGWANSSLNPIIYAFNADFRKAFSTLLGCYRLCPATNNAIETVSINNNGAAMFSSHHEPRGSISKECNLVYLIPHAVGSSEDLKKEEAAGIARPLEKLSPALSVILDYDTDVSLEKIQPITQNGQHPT
#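 Tetracycline-induced HEK293 TREx D1 cells, force-coupled to calcium signalling, were dye-loaded with a no-wash calcium kit. Compound was pin-added after a 10 s baseline. Fluorescence was read kinetically at 1 cycle/s for 180 s, with calcium rises flagged as agonism.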
# TRHR ag: qHTS for Small Molecule Agonists and Allosteric Enhancers of Human TRH Receptor: Primary Screen for Agonists; AID 493084, 2011; hit rate 0.18% among 360,000; TRHR cells, calcium flux fluo-8, FDSS agonist mode; Thyrotropin-releasing hormone receptor (Homo sapiens), P34981; activation, % at 2 µM; note: 0% is about no effect
#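 Read-out: compound-evoked intracellular calcium rise in TRHR cells, fluo-8 dye, kinetic FDSS fluorescence at 1 s/cycle following a 10-cycle baseline. Cells cultured overnight before dye loading (30 min–1.5 h, RT).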
# D1 antag: Antagonist of Human D 1 Dopamine Receptor: qHTS; activity change, negative = inhibition, % at 10 µM; hit rate 3.2% among 360,000; HEK293 TREx D1 cells, calcium flux, dopamine EC80; stronger effect = lower value; D(1A) dopamine receptor (Homo sapiens), P21728; AID 504652, 2011; in the data active = activity change below about -30%; note: % is set by controls: 0 for no effect and ±100 for the full control effect
#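 Using tetracycline-induced force-coupled D1 Hek293 cells and a calcium dye, signals were followed for 180 s after compound, then for 180 s after EC80 dopamine, to detect inhibitors.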
# TRHR PAM: qHTS for Small Molecule Agonists and Allosteric Enhancers of Human TRH Receptor: Primary Screen for Enhancers. Thyrotropin-releasing hormone receptor (Homo sapiens), P34981. TRHR cells, fluo-8 calcium fluorescence, EC20 TRH enhancement. enhancement, % at 2 µM. hit rate 0.66% among 360,000; in the data active = enhancement above about 30%; note: 0% is about no effect
#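 Enhancer read-out: after compound pinning and an initial kinetic agonist-mode read, an EC20 of TRH (10 nM final) was injected and fluo-8 calcium signal (Ex 480/Em 530) followed at 1 s/cycle for 100 cycles in TRHR-expressing cells.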
# D1 potentiator: Potentiators of Human D1 Dopamine Receptor: qHTS; D(1A) dopamine receptor (Homo sapiens), P21728; HEK293 TREx D1 cells, calcium flux, dopamine EC20 potentiation; potentiation, % at 10 µM; hit rate 0.036% among 360,000; in the data active = potentiation above about 30%; note: 0% is about no effect
# Active calls of the source: *; / = no result given. Sampled rows, rich in hits. Any-hit rate of the full collection: about 4.6%. Cut-off read from the data, not from the text of the source, unless noted: active = activation above about 30%; inactive = the rest.
SMILES,D1 agonist,TRHR ag,D1 antag,TRHR PAM,D1 potentiator
CCOC(=O)c1c(C)[nH]c(C(=O)N/N=C/c2ccc(Br)cc2)c1C,3,-1,-40*,-5,-7
CCc1ccc(NC(=O)c2cnc(N3CCN(c4ccccn4)CC3)c3ccccc23)cc1,2,0,-40*,0,-2
COc1cccc(N2CCN(c3ncnc4c3[nH]c3ccc(F)cc34)CC2C)c1 (stereo unspecified),11,0,-35*,6,-8
CNC(=O)c1c(NC(=O)c2ccc(S(=O)(=O)N3CCCc4ccccc43)cc2)sc2c1CCN(C)C2,19,18,-57*,34*,-12
COc1ccc(NC(=O)Cn2c(=O)n(Cc3ccco3)c(=O)c3sc4ccccc4c32)cc1OC,2,0,-10,-4,-4
Cc1ccc(NC(=O)N2CCN3CCCCC3C2)cc1C (stereo unspecified),-1,0,-36*,0,-2
COc1cc(OC)c(OC)cc1/C=C/c1cc(C(=O)O)c2ccccc2n1,4,2,12,3,-3
COc1ccc2c(c1OC)C(=O)OC2CC(=O)O (stereo unspecified),1,1,-30*,-1,0
COc1ccc(C2=C(C)C(=O)N(Cc3ccc(C(=O)Nc4ccc(F)cc4C)cc3)S2(=O)=O)cc1,6,1,9,-8,-6
COCCCNC(=O)Cn1c(=O)nc(-c2ccccc2)c2ccccc21,-1,0,-3,5,-1
COc1cccc(NC(=O)CSc2nc3ccc(NC(=O)c4cccs4)cc3s2)c1,10,1,-12,-1,-2
CSc1ccc(/C=C/c2nc3ccccc3n2S(=O)(=O)c2cccc(Cl)c2)cc1,10,-1,-27,-4,-1
O=c1n(Cc2ccc(F)cc2)c2ccccc2c2nc(-c3ccccc3)nn12,-1,0,17,-8,1
Cc1ccc(CCNC(=O)c2cc(-c3ccccc3)n[nH]2)cc1,9,0,-17,-3,-3
CCC(Oc1ccccc1)C(=O)Nc1cc(-c2ccccc2F)nn1-c1ccccc1 (stereo unspecified),13,1,1,-5,-1
Cc1ccc(-c2nnc(N3CCOCC3)c3ccccc23)cc1S(=O)(=O)N(C)C,5,-1,14,14,2
C/C(=C\C(=O)c1ccc(Br)cc1)NCc1ccccc1,1,1,-15,7,-4
CN1CCN(c2ccc(NC(=O)c3cccc(S(=O)(=O)N4CCCC4)c3)cc2)CC1,-1,0,-34*,1,-12
O=C(Cc1ccc(S(=O)(=O)N2CCOCC2)s1)Oc1ccc(F)cc1,7,-1,-6,17,2
CCc1nnc(NC(=O)C2CCCN(C(=O)c3ccc(Cl)cc3)C2)s1 (stereo unspecified),3,1,32,11,1
CCOC(=O)N1CCN(C(=O)CN(c2ccc(C)cc2C)S(=O)(=O)c2ccccc2)CC1,-2,0,-6,-2,1
c1coc(-c2nc3cc4ccccc4cc3nc2-c2ccco2)c1,5,0,5,1,-4
CCN1C(=O)/C(=C/C=C2/SCCN2C)SC1=S,41*,16,23,-4,12
CC(=O)Cc1nsc(NC(=O)c2ccc(-c3cc(Cl)ccc3Cl)o2)n1,6,-1,-13,-9,9
N#Cc1c(Cl)nsc1NC(=O)c1ccccc1,34*,5,-37*,-4,-4
SMILES,D1 agonist,TRHR ag,D1 antag,TRHR PAM,D1 potentiator
Cc1ccccc1CS(=O)(=O)CCC(=O)NCCCN1CCN(c2ccccc2F)CC1,-1,0,-6,6,-10
C/C(=C1/C(=O)N(c2ccc([N+](=O)[O-])cc2)N=C1c1ccccc1)N(C)C,34*,0,0,-7,-5
CCSc1nnc(NC(=O)Cc2cccc(OC)c2)s1,0,-1,18,0,11
CCOc1ccc(CCNC(=O)c2cccc(NC3=NC4CS(=O)(=O)CC4S3)c2)cc1 (stereo unspecified),1,-1,-2,34*,-5
O=C(Nc1ccc(OCc2ccccc2)cc1)c1ccccc1,2,2,-9,8,-3
Cc1nn(C)cc1/C=N/NC(=O)C1(O)c2ccccc2-c2ccccc21,1,1,-34*,-2,-6
CCC(=O)N1CCc2cc(-c3csc(NC(=O)c4ccco4)n3)ccc21,0,-1,-2,11,-3
O=C(CS(=O)c1cccc(C(F)(F)F)c1)Nc1ccccc1Cl (stereo unspecified),4,1,-47*,7,-8
CCCN1C(=O)/C(=C\C=C2/Sc3ccccc3N2CCO)SC1=S,30*,14,2,-2,-5
COc1ccc(NC(=O)CN(c2ccccc2C)S(C)(=O)=O)c(OC)c1,1,0,7,31*,-2
COc1cc(C(=O)O)ccc1OCc1c(C)noc1C,1,1,/,2,-2
CCOc1ccc2[nH]c(=O)c(CN(CC3CCCN3CC)C(=O)NCc3ccccc3)cc2c1 (stereo unspecified),3,0,-50*,2,5
COc1ccc(CCNC(=O)C2CCN(Cc3nc(-c4ccccc4C)oc3C)CC2)cc1OC,37*,0,-40*,-4,-6
COC(=O)C1=NN(C(=O)c2ccccc2)C(O)(c2ccc([N+](=O)[O-])cc2)C1 (stereo unspecified),86*,24,-2,-13,-7
O=C(CCCCn1c(=O)c2ccccc2n(CC(=O)NC2CCCC2)c1=O)NC1CCCC1,0,1,-39*,-1,-1
COc1cccc(N2CCN(C(=O)C3CCN(S(=O)(=O)c4cccc5nonc45)CC3)CC2)c1,3,0,-12,-4,-5
O=C(COc1ncnc2ccccc12)Nc1ccc(Cl)c(S(=O)(=O)N2CCOCC2)c1,4,-1,-38*,-2,-1
CC(C)CN(c1ccccc1)S(=O)(=O)c1nnc(NC(=O)C(C)C)s1,3,1,-41*,0,-4
CCS(=O)(=O)N1CC(=O)N(c2cccc(C)c2C)C(C)(C(=O)NC2CCCCC2)C1 (stereo unspecified),2,0,11,0,-1

# Screening results: PubChem, National Center for Advancing Translational Sciences (NCATS)
